Source: PubChem BioAssay (National Center for Advancing Translational Sciences (NCATS))
USP2a block: inhibitors of human ubiquitin-specific protease USP2a; AID 463254; O75604; 0.01% of 330,000 active; USP2 core, Ub-CHOP2 coupled fluorogenic reporter, 485/531; Potency, µM (highest dose often 38.3 µM), for the others: at the highest dose activity change, negative = inhibition, usual class: inhibitors;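 note: potency is the fitted concentration of half-maximal effect; plate controls were DMSO wells for no effect and full inhibition by NEM control for full effect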
Target sequence (O75604 whole entry, looked up): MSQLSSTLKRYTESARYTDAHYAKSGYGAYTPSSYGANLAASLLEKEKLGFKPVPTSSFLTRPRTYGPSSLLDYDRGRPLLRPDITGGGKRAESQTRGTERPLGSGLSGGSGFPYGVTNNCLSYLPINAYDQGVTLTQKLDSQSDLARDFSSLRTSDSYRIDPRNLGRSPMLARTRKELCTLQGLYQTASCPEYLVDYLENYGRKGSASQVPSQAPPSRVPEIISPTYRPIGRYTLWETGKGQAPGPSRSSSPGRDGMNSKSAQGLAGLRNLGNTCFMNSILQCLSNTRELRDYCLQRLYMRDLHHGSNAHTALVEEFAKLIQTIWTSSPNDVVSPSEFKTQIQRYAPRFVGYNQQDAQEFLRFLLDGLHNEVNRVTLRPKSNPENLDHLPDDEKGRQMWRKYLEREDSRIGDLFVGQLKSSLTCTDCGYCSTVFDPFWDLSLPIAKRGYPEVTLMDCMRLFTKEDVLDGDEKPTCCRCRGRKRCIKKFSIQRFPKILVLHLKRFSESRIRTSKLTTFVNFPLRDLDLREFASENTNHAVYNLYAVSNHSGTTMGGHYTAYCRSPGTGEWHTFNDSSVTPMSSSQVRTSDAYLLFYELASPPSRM
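Deubiquitinase activity read as fluorescence (485/531 nm) after Ub-CHOP2 cleavage activates the enterokinase reporter on its substrate; USP2 core 10nM, Ub-CHOP2 and substrate 25nM each, 30min compound preincubation then 60min RT; data normalized to NEM, curves fitted.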
USP1 inh: blocks the human USP1/UAF1 deubiquitinase complex; recombinant USP1/UAF1, Ub-Rhodamine cleavage fluorescence; Potency, µM (titrated, usually from 57.1 µM), without a hit: at the top dose activity change, negative = inhibition, hits mostly inhibitors; 0.23% of 390,000 active; O94782; note: potency is the fitted concentration of half-maximal effect; % is set by controls: 0 for no effect and ±100 for the full control effect; nearly all actives have a fitted effect of over 60% in size
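Step one: compound is pinned into 1nM USP1/UAF1 in HEPES pH 7.8 buffer with TCEP. Step two: 15 min room-temperature incubation. Step three: Ub-Rho (150nM final) starts cleavage, tracked by fluorescence over six one-minute reads.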
IL1B secr inh: inflammasome signaling inhibition, IL-1 beta readout. THP-1 LPS/ATP IL-1B secretion, AlphaLISA, 16 h; stronger effect = lower value. 4.7% of 360,000 active. AID 743279. activity change, % at 57.5 µM; in the data active = activity change below about -50%; inconclusive = mostly about -30% to -49%; note: % is set by controls: 0 for no effect and ±100 for the full control effect
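THP-1 cells pretreated 1 hr with compounds (up to 57.5 uM final), then stimulated with LPS (250 ng/mL final) plus ATP (1.25 mM final); secreted IL-1B measured by AlphaLISA after 16 hr, decreased signal indicating inhibition.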
ATXN2 expr inh: inhibitors of ATXN2 expression. 0.72% of 360,000 active. HEK-293 ATXN2-luciferase reporter, luminescence, 24 h. Potency, µM (top dose mostly 57 µM), without a hit: top-dose activity change, negative = inhibition, actives largely listed as inhibitors; note: potency is the fitted concentration of half-maximal effect; % is set by controls: 0 for no effect and ±100 for the full control effect; nearly all actives have a fitted effect of over 55% in size
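ATXN2-luciferase reporter cells (luciferase flanked by upstream and downstream ATXN2 gene portions) were treated 24 h at 37 °C with compounds at up to 57 uM. SteadyGlo luminescence gave expression; GF-AFC fluorescence gave viability.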
ATXN viability: reduces viability in counter-screen for ATXN expression inhibitors | S2 cells (HEK-293 line with an ATXN2-luciferase reporter) viability, CellTiter-Fluor protease fluorescence, 24 h | Potency, µM (top dose mostly 56.7 µM), hits mostly cytotoxic | 0.49% of 400,000 active | AID 651635; note: potency is the fitted concentration of half-maximal effect; nearly all actives have a fitted effect of over 40% in size
Active calls of the source: *; i = inactive; ? = inconclusive; · = no result given. The list is not random: actives were taken first. Their share in the collection is about 4.8%. Unless noted, calls come from the whole dose curve; as a rule, active = well fitted curve in the direction sought with a large enough effect; inconclusive = small, poorly fitted or top-dose-only effect, or another doubt; inactive = no such curve, though single readings can be large; an effect the other way counts as inactive or inconclusive.

SMILES | USP2a block | USP1 inh | IL1B secr inh | ATXN2 expr inh | ATXN viability
O=C(N/N=C/C(Cl)=C/c1ccc([N+](=O)[O-])cc1)C(=O)Nc1ccccc1C(=O)O | 3% | -9% | 1 | 0% | ?
O=C(COc1ccccc1)Nc1ccc(N2CCN(C(=O)c3ccco3)CC2)cc1 | 0% | -6% | -3 | -25% | i
CC1C=CC(C)C(C(=O)c2ccccc2)C1C(=O)c1ccccc1 (stereo not given) | · | ? | 26 | · | i
CCS(=O)(=O)c1ccc(O)c(NC(=O)Nc2ccc(C(C)(C)C)cc2)c1 | 0% | -20% | -88* | -25% | ?
CCN(CC)CC(C)CNC(=O)c1cc(-c2ccc(Br)s2)nc2ccccc12 (stereo not given) | · | -18% | · | 28µM* | ·
C[C@@H](C[C@@H](O)[C@H](O)C(C)(C)O)[C@@H]1CC[C@]2(C)C3=CC[C@H]4C(C)(C)C(=O)CC[C@]4(C)[C@H]3CC[C@@]12C | 2% | -30% | -53* | ? | ·
O=C(Nc1ccccc1N1CCOCC1)c1ccc(Br)o1 | 1% | -1% | -10 | ? | i
COC(=O)c1ccc(CN2CCC(CO)(CCOc3ccccc3)CC2)cc1 | 2% | -25% | -10 | -11% | i
NC(=O)c1cc(NC(=O)CCNS(=O)(=O)c2cccc(C(F)(F)F)c2)cc(C(N)=O)c1 | 2% | -12% | 2 | -7% | i
COc1cc2[nH]c(=S)nc(NC3CCCCCC3)c2cc1OC | 0% | 5% | -139* | -32% | i
CCN(CC)CCNC(=O)C(=O)Nc1cc2c3c(c1)CCC(=O)N3CCC2 | -2% | -25% | -62* | 23% | i
Cc1ccc(OCc2nnn(CC(=O)NS(=O)(=O)c3c(C)noc3C)c2-c2ccccc2)cc1 | · | · | 5 | 10% | i
COc1cc(CNC2CCCCCCC2)cc(Br)c1OCC#N | 6% | 1% | -7 | -23% | i
CN1CCC2CC1c1cc(-c3ccc(C(F)(F)F)cc3)ccc12 (stereo not given) | · | -22% | ? | -32% | ?
O=C(COc1ccc2ccc(=O)oc2c1)Nc1cccc(S(=O)(=O)N2CCCCC2)c1 | 4% | -18% | 18 | -28% | ?
COCc1cc(NCc2ccc(Cl)cc2)nc(C)n1 | 2% | -16% | 9 | -23% | i
CC(NC(=O)c1cccnc1)c1nnc2n1CCN(Cc1ccc(F)cc1F)CC2 (stereo not given) | · | · | · | · | i
COCCNc1nc(-c2cc(F)ccc2C)c2sc(-c3ccccc3)cc2n1 | · | · | -82* | -15% | i
COc1ccccc1-c1cc(C(F)(F)F)nc(S(C)(=O)=O)n1 | 1% | -10% | -109* | ? | 32µM*
CCCN1Cc2cc(OC)ccc2-c2ccccc2S1(=O)=O | -1% | 3% | 5 | -7% | i
C=C1CCC[C@]2(C)C[C@H]3OC(=O)C(CN4CC(C)OC(C)C4)[C@H]3C[C@@H]12 (stereo not given in full) | 2% | -8% | -71* | ? | i
COc1ccc(CNC(=O)CSc2ccsc2[N+](=O)[O-])cc1 | 1% | -23% | -59* | 68% | i
CC(=O)N[C@@H]1[C@H](O[C@@H]2c3ccc(c(Cl)c3)Oc3cc4cc(c3O[C@H]3O[C@H](CO)[C@@H](O)[C@H](O)[C@H]3NC(=O)CCCCCCCC(C)C)Oc3ccc(cc3Cl)C[C@H]3NC(=O)[C@H](N)c5ccc(O)c(c5)Oc5cc(O)cc(c5)[C@H](NC3=O)C(=O)N[C@H]4C(=O)N[C@H]3C(=O)N[C@@H]2C(=O)N[C@@H](C(=O)O)c2cc(O)cc(O[C@H]4O[C@H](CO)[C@@H](O)[C@H](O)[C@H]4O)c2-c2cc3ccc2O)O[C@H](CO)[C@@H](O)[C@@H]1O | · | · | · | -3% | ·
N#C/C(=C\c1ccc(N2CCCCC2)o1)C(=O)Nc1cccc(Br)c1 | 16% | 28µM* | ? | · | ·
CCOC(=O)c1c(NC(=O)COC(=O)Cc2ccccc2[N+](=O)[O-])sc(C(=O)N(C)C)c1C | 0% | 1% | 23 | 1% | i
SMILES | USP2a block | USP1 inh | IL1B secr inh | ATXN2 expr inh | ATXN viability
COc1ccc2nc(NC(=O)CCn3cccc3)sc2c1 | -1% | -10% | -6 | 7% | i
O=C(Nc1cc(S(=O)(=O)N2CCCC2)ccc1Cl)c1cc(F)c(F)c(F)c1F | 2% | ? | -99* | -3% | i
c1ccc(-c2nnc(-c3ccccc3)o2)cc1 | 0% | -11% | 33 | 75% | i
Nc1ccc2cc3[nH]c4cc(N)ccc4c3nc2c1 | · | ? | -109* | ? | ·
Clc1cccc(Cl)c1/C=N/Nc1c(Cl)cncc1Cl | 0% | -15% | -82* | -27% | i
Cc1ccc(C(=O)Cn2c(=N)n(N)c3ccccc32)cc1 | 0% | -21% | ? | 45% | i
CCOP(=O)(OCC)C(C)(C)NC(=O)Nc1ccc(Cl)c(Cl)c1 | 2% | 2% | -67* | -16% | i
Cc1cnc(NC(=O)NCC2CCCC(CNC(=O)Nc3ncc(C)s3)C2)s1 (stereo not given) | -1% | -8% | -98* | -8% | i
CCOC(=O)N1CCc2c(sc(NCc3ccc(OCC)cc3)c2C(=O)Nc2ccc(OC)cc2OC)C1 | · | -24% | · | 13µM* | i
Cc1c(Cl)cnc(NC(=O)COC(=O)c2ccc([N+](=O)[O-])s2)c1Cl | 6% | 18µM* | 42 | 1% | i
CCN(CC)c1ncnc2c1ncn2[C@H]1CN(Cc2ccco2)C[C@@H](CO)O1 | · | · | -16 | 13% | i
COCCn1c(CNC(=O)c2ccc(C)cc2)nc2cccnc21 | · | -8% | · | · | ·
COc1ccc(-c2cn[nH]c2-c2ccc(OCc3ccc(F)cc3)cc2O)cc1OC | -3% | -20% | -88* | ? | ?
Cc1ccc(-n2nc(C)c3c(C)c(CCC(=O)Nc4ccc(CN5CCCC5)cc4)c(C)nc32)cc1 | 4% | 3% | -86* | ? | ?
COc1ccc(C2=C(C=O)Cc3ccccc3O2)cc1 | · | -3% | -28 | -31% | i
COc1ccc(-c2[nH]ncc2CN2CCN(c3ccc(F)cc3)CC2)cc1 | -2% | -16% | -15 | · | i
O=C(CSc1nnc(CNc2ccccc2)o1)c1ccc2c(c1)OCCO2 | 2% | ? | -68* | 46% | i
CCOc1ccc(CN2CCN(Cc3cccc4c3OCO4)CC2CCO)cc1 (stereo not given) | -4% | -4% | -4 | -17% | i
COc1ccc(-n2nnnc2S(=O)(=O)CC(=O)N2CCCCC2)cc1 | -2% | ? | -110* | 13µM* | 10µM*
COc1ccc2[nH]c3c(c2c1)CCN1C(=O)C(CC(=O)NCc2ccco2)C[C@H](C(=O)N2CCCCC2)[C@@]31C (stereo not given in full) | 1% | -13% | -5 | -4% | i
CC(C)(C)OC(=O)N1CCC(NC(=O)c2[nH]cnc2C(=O)Nc2cccc(Cl)c2)CC1 | 0% | -18% | -58* | -18% | ·
COc1ccccc1N1CCN(C(=O)C(CCSC)NS(=O)(=O)c2ccc3c(c2)oc(=O)n3C)CC1 (stereo not given) | · | -30% | · | · | ·
O=C(/C=C/[C@H]1O[C@@H](n2ccc(=O)[nH]c2=O)[C@H](O)[C@@H]1O)NCc1cccs1 | · | · | 17 | 1% | i
Cc1nnc(SCC(=O)NC23CC4CC(CC(C4)C2)C3)s1 | 2% | -21% | 6 | 7% | ?
Clc1ccc(Cl)c(OCCCCN2CCNCC2)c1 | 2% | -16% | -74* | -23% | i
